Laboratory results: PubChem BioAssay (NCATS)
Inconclusive results are not listed. Entries that show only a call come without a potency. Calls of active or inactive are those of the source. Unless noted, calls come from the whole dose curve; as a rule, active = well fitted curve in the direction sought with a large enough effect; inconclusive = small, poorly fitted or top-dose-only effect, or another doubt; inactive = no such curve, though single readings can be large; an effect the other way counts as inactive or inconclusive.

Assays:
Furin (Homo sapiens) = Furin (Homo sapiens) (UniProt P09958); experiment: Furin counterscreen qHTS for Zika virus inhibitors (AID 1347149); note: nearly all actives have a fitted effect of over 70% in size; note: potency is the fitted concentration of half-maximal effect;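 for activity change, negative = inhibition: purified recombinant full-length human furin enzyme at 5 nM; fluorescence gain from furin cutting a BOC-RVRR-AMC peptide substrate over 15 min; top concentration of the series differs between compounds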
In short: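 Fluorogenic cleavage of BOC-RVRR-AMC (2 microM final, Km ~15 µM) was monitored (ex 340, em 450 nm) at 37C after 15 min RT preincubation of 5 nM furin with compounds in HEPES pH 7.0 buffer with CaCl2 and Triton X-100. Percent inhibition was fitted to a 4-parameter Hill curve.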

[1] = ZIKV-mCherry secondary qHTS for Zika virus inhibitors (AID 1347158); note: top concentration of the series differs between compounds
In short: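 After overnight seeding at 37 °C, Vero cells receive compound and then ZIKV-mCherry (MOI 1). Following 48-72 h infection, cells are fixed, counterstained with Hoechst, and imaged; percent infected cells is derived from an mCherry intensity cut-off of 450 RFU.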

[2] = tested on: Zika virus NS2B-NS3 protease (linked construct); experiment: 384 well plate NINDS Rhodamine confirmatory qHTS for Zika virus inhibitors (AID 1347164);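 note: fluorescence from protease cleavage of Ac-LKRR-rhodamine 110 substrate; nearly all actives have a fitted effect of over 65% in size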; note: potency is the fitted concentration of half-maximal effect; for activity change, negative = inhibition: top concentration of the series differs between compounds
In short: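 Linked protease at a final 5 nM, 30 nM or 60 nM was preincubated ~15 min with compounds, then given 10 microM Ac-LKRR-Rhodamine 110. Fluorescence (ex 485/em 538 nm) after 25 min in the dark at room temperature.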

[3] = Tertiary RLuc qRT-PCR qHTS assay for Zika virus inhibitors (AID 1347169); note: nearly all actives have a fitted effect of over 55% in size; note: potency is the fitted concentration of half-maximal effect; for activity change, negative = inhibition: top concentration of the series differs between compounds
In short: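 Vero cells (1,000 per well) plated overnight at 37 degrees C, treated with compound in DMSO, then infected with recombinant ZIKV-RLuc (Cambodian) at MOI 1-2 for 48-72 hrs. Live-cell Renilla luciferase substrate added; luminescence read after 1-1.5 hrs.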

[4] = Confirmatory screen GU Rhodamine qHTS for Zika virus inhibitors qHTS (AID 1347157); note: nearly all actives have a fitted effect of over 70% in size
In short: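 Unlinked NS2B/NS3, 25 nM; Rhod110 peptide, 1.5 microM; compounds, up to 114 microM. Reaction run 15 min at RT in 10 mM Tris-HCl pH 8.0, 0.01% Tween 20; kinetic fluorescence change fitted with a 4-parameter Hill model.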

[5] = Confirmatory screen NINDS Rhodamine qHTS for Zika virus inhibitors (AID 1347161); note: potency is the fitted concentration of half-maximal effect; nearly all actives have a fitted effect of over 60% in size
In short: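 Rhodamine110-peptide cleavage (1.5 µM substrate) by 25 nM linked NS2B-NS3 enzyme at pH 8.0 (Tris, Tween 20), after 15 min RT preincubation with compounds; 15-min fluorescence change normalized to controls and Hill-fitted.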

[6] = tested on: Zika virus NS2B-NS3 protease (linked); experiment: 384 well plate NINDS AMC confirmatory qHTS for Zika virus inhibitors (AID 1347163); note: nearly all actives have a fitted effect of over 50% in size; note: potency is the fitted concentration of half-maximal effect;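 for activity change, negative = inhibition: linked protease at 5 30 or 60 nM final depending on run; fluorescence of AMC released from Ac-VKTGKR-AMC peptide cleaved by the protease; top concentration of the series differs between compounds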
In short: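 Linked protease 5/30/60 nM final; cpds up to 1 mM final, ~15 min preinc. Substrate Ac-VKTGKR-AMC 30 microM final. RT, dark, 25 min; FI ex 355/em 460; normalized to no-enzyme/no-inhibitor ctrls.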

[7] = target: Rap guanine nucleotide exchange factor 3 (Homo sapiens) (UniProt O95398); experiment: Confirmatory qHTS for antagonist of cAMP-regulated guanine nucleotide exchange factor 3 (EPAC1) (AID 1645880); note: nearly all actives have a fitted effect of over 55% in size
In short: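 Nucleotide exchange uses 100 nM EPAC1, 250 nM RAP1B-BODIPY-GDP and 50 uM GDP, with compounds in a concentration-titration series. After 5 min at room temperature, fluorescence (480 nm ex/540 nm em) is read every 5 min for 30 min. Data are normalized to control ATA and DMSO.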

[8] = target: Rap guanine nucleotide exchange factor 3 (Homo sapiens) (UniProt O95398); experiment: Confirmatory qHTS for agonist of cAMP-regulated guanine nucleotide exchange factor 3 (EPAC1) (AID 1645881);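 note: EPAC1 catalysed release of BODIPY-GDP from Rap1B seen as fluorescence loss; nearly all actives have a fitted effect of over 75% in size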
[9] = target: Rap guanine nucleotide exchange factor 4 (Homo sapiens) (UniProt Q8WZA2); experiment: Confirmatory qHTS for agonist of cAMP-regulated guanine nucleotide exchange factor 4 (EPAC2) (AID 1645884);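 note: nucleotide exchange releases bodipy-GDP from Rap1 and this lowers its fluorescence; nearly all actives have a fitted effect of over 65% in size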
[10] = target: Rap guanine nucleotide exchange factor 4 (Homo sapiens) (UniProt Q8WZA2); experiment: Confirmatory qHTS for antagonist of cAMP-regulated guanine nucleotide exchange factor 4 (EPAC2) (AID 1645885); note: nearly all actives have a fitted effect of over 25% in size
[11] = target: Rap guanine nucleotide exchange factor 3 (Homo sapiens) (UniProt O95398); experiment: Counterscreen qHTS for antagonist of cAMP-regulated guanine nucleotide exchange factor 3 (EPAC1) (AID 1645888);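 note: fluorescence loss as bound BODIPY-GDP is released from Rap1B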
In short: (§1)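 Measured: fluorescence of BODIPY-GDP bound to Rap1B, which falls as exchange proceeds. Conditions include 50 uM competing GDP, 5 and 30 min reads, and a later cAMP challenge for antagonist detection.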

[12] = target: Rap guanine nucleotide exchange factor 3 (Homo sapiens) (UniProt O95398); experiment: Counterscreen qHTS for agonist of cAMP-regulated guanine nucleotide exchange factor 3 (EPAC1) (AID 1645889); note: nearly all actives have a fitted effect of over 40% in size
In short: as §1

[13] = AP1 Signaling Pathway (AID 357; active = well fitted curve in either direction with a large enough effect, not every such curve was filed as active;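 note: ME-180 reporter cells stimulated with EGF at its EC50 level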); details: ME-180 AP-1-bla reporter, EGF-induced, beta-lactamase ratio, 5 h; at 17.2 µM (top of the series)
In short: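 Titration-series screen for positive or negative modulators of EC50 EGF-induced signaling in ME-180 cells carrying an AP-1-driven beta-lactamase reporter. After 5 hours at 37 degrees Celsius, CCF4 460nm/530nm emission ratio gave %Activity; AC50 values derived.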

[14] = Stat Signaling Pathway (AID 446; active = well fitted curve in either direction with a large enough effect, not every such curve was filed as active;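 note: ME-180 cervical cancer cells given 40 pM IL-6 alongside compound; SIE-controlled beta-lactamase reporter measured as 460/530 nm FRET emission ratio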); details: ME-180 SIE beta-lactamase reporter, IL-6 stimulated, 5 h; at 17.2 µM (top of the series)
In short: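 ME-180 SIE-bla cells; overnight plating; cpd + IL-6 40 pM, 5 h, 37 C; LiveBLAzer 2.5 h RT; 460/530 nm emission ratio. Normalized to 300 pM IL-6 and 125 nM JAK inhibitor controls.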

[15] = target: Glucocorticoid receptor (Homo sapiens) (UniProt P04150); experiment: GR-GFP Redistribution (AID 450;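 active = compounds whose dose series gives a full or clear partial fitted curve of increased nuclear translocation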; note: potency is the fitted concentration of half-maximal effect); details: U2OS GR-GFP nuclear translocation, laser cytometry, 2 h
[16] = target: Glucocorticoid receptor (Homo sapiens) (UniProt P04150); experiment: GR-EFC Redistribution (AID 451; calls by dose curve; note: potency is the fitted concentration of half-maximal effect); details: CHO-K1 GR-EFC translocation, beta-gal luminescence, 2 h
In short: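 CHO-K1 cells stably expressing nuclear-localized β-gal enzyme acceptor and GR fused C-terminally to the enzyme donor fragment; ligand-driven nuclear translocation restores β-gal by complementation. Compounds titrated up to 46 uM final, 2 h at 37 °C; luminescence read.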

[17] = target: Mitogen-activated protein kinase 10 (Mus musculus) (UniProt Q61831); experiment: JNK3 AlphaScreen Assay (AID 530; active = well fitted curve in either direction with a large enough effect, not every such curve was filed as active;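 note: kinase came from lysate of stimulated human HepG2 cells; signal reports phosphorylation of biotinylated GST-cJun 1-79 at Ser73 with 10 µM ATP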)
In short: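 JNK3 came from HepG2 lysates pre-activated with IL-1beta and TNF-alpha and phosphorylated biotinylated GST-cJun (1-79) at 10 uM ATP, pH 7.6, room temperature. Compounds were titrated. AlphaScreen signal used anti-phospho-cJun (Ser73) antibody.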

[18] = target: 3',5'-cyclic-AMP phosphodiesterase 4B (Homo sapiens) (UniProt Q07343); experiment: qHTS Assay for Inhibitors of PDE-IV (AID 607; active = well fitted activation curve with a large enough effect in the main read-out, with a control signal flat, not every such curve was filed as active)
In short: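 ACTOne HEK293 cells carry a modified cAMP-gated CNG channel and express endogenous PDE4; plated 1000 cells/well, compounds up to 22.9 uM final. Membrane-potential dye fluorescence (ex 535/em 590) was read; parental cells received 10 uM forskolin + 100 uM RO 20-1724.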

[19] = qHTS Assay for Lipid Storage Modulators (AID 1519; calls by dose curve); details: Drosophila S3 cells, BODIPY lipid droplet/cell ratio, laser cytometry, cells loaded with oleic acid
In short: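 Cells seeded at 5,000 per well were treated with compounds over a concentration series and loaded with oleic acid (400 uM, as added). Lipid droplet fluorescence (488 nm excitation, 500-530 nm channel) was read by laser-scanning cytometry and normalized to 20 uM Triacsin C.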

[20] = target: Ubiquitin carboxyl-terminal hydrolase 1 (Homo sapiens) (UniProt O94782); experiment: Inhibitors of USP1/UAF1: Pilot qHTS (AID 504865);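 note: rhodamine fluorescence freed from ubiquitin-rhodamine substrate followed over time; top concentration of the series differs between compounds; nearly all actives have a fitted effect of over 35% in size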
In short: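 USP1/UAF1 complex (1nM) preincubated with compound 15 min at room temperature, then Ub-Rho substrate (150nM final) added. Fluorescence read kinetically at 480/540 nm, 6 reads every 60 seconds. Buffer: 50mM HEPES pH 7.8, 0.5mM EDTA, 0.1 mg/ml BSA, 1mM TCEP, 0.01% Tween-20.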

[21] = Vero cells viability qHTS for Zika virus inhibitors (AID 1347167)
In short: (§2)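 Counter-screen for cytotoxicity of hits from NS2B-NS3 protease qHTS. Overnight-attached cells (2.5 x 10^5 cells/mL, DMEM/4% FBS) were dosed in titration, incubated 24 to 48 hours, then assayed by CellTiter Glo.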

[22] = HepG2 cells viability qHTS for Zika virus inhibitors (AID 1347168)
In short: as §2

[23] = tested on: Zika virus NS2B-NS3 protease (linked construct); experiment: Confirmatory screen NINDS AMC qHTS for Zika virus inhibitors (AID 1347152);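 note: AMC fluorescence gain from cleaved Bz-Nle-KRR-AMC substrate over 15 min; top concentration of the series differs between compounds; nearly all actives have a fitted effect of over 70% in size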
In short: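 Purified NS2B-NS3 protease with NS2B hydrophilic domain linked to NS3 protease domain by flexible linker, 1 nM final in 10 mM Tris-HCl pH 8.0, 0.01% Tween 20. Compounds preincubated 15 min, room temperature; Bz-Nle-KRR-AMC 10 microM (Km 18.3 µM); 15-min fluorescence change, 4-parameter Hill fit.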

[24] = tested on: Zika virus NS2B-NS3 protease (unlinked complex); experiment: Confirmatory screen GU AMC qHTS for Zika virus inhibitors (AID 1347153); note: nearly all actives have a fitted effect of over 70% in size
In short: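 Noncovalent NS2B hydrophilic domain/NS3 protease complex (25 nM) in 10 mM Tris-HCl pH 8.0, 0.01% Tween 20 was preincubated 15 min at room temperature with compounds. Then 10 µM AMC substrate (Km 18.3 µM) was added; fluorescence was read over 15 min and fitted to a 4-parameter Hill equation.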

Sequence of Rap guanine nucleotide exchange factor 3 (Homo sapiens) (O95398 whole entry, looked up): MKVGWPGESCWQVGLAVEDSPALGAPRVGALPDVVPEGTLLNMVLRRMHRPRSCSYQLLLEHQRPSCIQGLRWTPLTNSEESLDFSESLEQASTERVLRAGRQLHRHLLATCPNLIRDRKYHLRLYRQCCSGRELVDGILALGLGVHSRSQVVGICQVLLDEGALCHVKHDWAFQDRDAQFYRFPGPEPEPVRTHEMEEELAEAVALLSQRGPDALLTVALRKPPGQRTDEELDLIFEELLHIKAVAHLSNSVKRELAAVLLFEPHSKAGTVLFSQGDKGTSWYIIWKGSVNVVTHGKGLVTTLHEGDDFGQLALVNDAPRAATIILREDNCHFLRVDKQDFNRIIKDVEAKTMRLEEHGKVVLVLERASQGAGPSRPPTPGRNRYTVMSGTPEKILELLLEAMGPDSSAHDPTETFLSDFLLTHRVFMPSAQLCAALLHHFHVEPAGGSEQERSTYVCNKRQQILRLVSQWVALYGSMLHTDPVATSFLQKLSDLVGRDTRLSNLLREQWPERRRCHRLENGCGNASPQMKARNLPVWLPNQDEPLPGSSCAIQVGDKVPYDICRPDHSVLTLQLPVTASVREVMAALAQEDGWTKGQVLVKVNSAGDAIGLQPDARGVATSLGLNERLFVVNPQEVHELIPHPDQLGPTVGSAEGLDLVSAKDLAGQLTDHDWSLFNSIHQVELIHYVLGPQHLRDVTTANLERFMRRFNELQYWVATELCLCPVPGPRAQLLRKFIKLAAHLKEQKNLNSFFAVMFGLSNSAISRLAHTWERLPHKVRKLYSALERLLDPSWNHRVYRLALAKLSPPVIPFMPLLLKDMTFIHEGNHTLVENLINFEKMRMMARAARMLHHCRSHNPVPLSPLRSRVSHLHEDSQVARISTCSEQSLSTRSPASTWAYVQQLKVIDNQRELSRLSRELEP
Sequence of Furin (Homo sapiens) (P09958 whole entry, looked up): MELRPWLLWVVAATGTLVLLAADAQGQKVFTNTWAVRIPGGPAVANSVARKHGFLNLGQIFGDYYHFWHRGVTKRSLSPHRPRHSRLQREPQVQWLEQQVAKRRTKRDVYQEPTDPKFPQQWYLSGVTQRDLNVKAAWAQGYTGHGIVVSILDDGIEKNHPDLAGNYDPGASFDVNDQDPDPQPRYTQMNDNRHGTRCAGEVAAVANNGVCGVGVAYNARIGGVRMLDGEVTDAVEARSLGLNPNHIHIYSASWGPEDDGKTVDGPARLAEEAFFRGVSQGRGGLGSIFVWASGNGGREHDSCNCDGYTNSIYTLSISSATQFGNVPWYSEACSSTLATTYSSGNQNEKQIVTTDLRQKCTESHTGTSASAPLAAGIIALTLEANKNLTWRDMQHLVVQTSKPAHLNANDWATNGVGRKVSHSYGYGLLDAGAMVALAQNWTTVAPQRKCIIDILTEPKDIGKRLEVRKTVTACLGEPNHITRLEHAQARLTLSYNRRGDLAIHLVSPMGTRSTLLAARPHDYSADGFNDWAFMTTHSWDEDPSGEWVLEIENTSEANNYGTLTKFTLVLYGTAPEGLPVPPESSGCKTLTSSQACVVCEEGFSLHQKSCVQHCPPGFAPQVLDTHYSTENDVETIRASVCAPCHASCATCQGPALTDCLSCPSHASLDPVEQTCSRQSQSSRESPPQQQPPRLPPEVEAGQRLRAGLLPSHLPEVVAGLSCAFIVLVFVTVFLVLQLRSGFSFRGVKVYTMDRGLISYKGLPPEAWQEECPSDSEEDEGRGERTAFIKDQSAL
Sequence of Rap guanine nucleotide exchange factor 4 (Homo sapiens) (Q8WZA2 whole entry, looked up): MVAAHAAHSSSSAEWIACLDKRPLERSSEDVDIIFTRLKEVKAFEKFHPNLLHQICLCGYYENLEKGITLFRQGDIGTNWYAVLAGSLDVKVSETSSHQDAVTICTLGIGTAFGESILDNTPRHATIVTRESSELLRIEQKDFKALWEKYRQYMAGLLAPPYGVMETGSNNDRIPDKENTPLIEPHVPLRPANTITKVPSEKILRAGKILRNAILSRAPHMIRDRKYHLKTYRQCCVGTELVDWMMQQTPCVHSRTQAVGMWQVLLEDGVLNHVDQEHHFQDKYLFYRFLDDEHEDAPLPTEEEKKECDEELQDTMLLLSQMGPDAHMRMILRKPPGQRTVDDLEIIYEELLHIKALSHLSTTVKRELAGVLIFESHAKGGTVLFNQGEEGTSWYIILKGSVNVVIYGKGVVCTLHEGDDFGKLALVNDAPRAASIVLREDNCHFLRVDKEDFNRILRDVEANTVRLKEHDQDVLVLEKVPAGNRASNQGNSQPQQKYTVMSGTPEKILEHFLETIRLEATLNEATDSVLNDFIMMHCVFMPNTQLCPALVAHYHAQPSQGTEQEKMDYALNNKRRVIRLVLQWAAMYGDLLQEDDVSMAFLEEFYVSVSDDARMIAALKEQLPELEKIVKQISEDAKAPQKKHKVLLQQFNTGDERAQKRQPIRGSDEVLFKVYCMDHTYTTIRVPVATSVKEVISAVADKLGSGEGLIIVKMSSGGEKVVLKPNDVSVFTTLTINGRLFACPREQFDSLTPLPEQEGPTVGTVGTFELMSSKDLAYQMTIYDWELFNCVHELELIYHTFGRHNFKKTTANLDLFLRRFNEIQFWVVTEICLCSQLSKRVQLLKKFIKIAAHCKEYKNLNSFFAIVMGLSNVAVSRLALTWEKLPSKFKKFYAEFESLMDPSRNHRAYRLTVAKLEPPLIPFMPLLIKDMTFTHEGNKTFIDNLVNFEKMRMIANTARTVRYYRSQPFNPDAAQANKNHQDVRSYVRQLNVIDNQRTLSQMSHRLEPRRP
Sequence of Glucocorticoid receptor (Homo sapiens) (P04150 whole entry, looked up, the tested form may be a part): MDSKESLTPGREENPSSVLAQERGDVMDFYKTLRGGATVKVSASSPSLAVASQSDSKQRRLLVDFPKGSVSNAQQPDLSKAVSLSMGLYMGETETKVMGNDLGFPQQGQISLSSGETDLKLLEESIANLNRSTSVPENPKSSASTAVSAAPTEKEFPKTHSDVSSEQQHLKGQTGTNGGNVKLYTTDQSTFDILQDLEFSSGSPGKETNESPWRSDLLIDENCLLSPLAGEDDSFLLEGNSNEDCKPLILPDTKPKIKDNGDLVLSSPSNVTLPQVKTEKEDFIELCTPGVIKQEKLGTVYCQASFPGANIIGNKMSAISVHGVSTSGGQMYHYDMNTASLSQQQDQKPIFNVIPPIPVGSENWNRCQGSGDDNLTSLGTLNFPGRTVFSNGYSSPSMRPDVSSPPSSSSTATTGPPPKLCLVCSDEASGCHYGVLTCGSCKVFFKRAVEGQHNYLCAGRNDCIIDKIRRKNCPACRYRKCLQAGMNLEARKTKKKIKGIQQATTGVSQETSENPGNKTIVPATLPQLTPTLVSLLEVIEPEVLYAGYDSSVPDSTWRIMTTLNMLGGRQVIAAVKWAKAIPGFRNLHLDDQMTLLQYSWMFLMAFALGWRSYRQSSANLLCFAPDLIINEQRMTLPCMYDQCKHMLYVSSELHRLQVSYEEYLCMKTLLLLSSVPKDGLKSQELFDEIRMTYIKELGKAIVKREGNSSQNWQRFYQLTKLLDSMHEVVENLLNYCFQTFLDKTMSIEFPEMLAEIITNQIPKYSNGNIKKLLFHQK
Sequence of 3',5'-cyclic-AMP phosphodiesterase 4B (Homo sapiens) (Q07343 whole entry, looked up): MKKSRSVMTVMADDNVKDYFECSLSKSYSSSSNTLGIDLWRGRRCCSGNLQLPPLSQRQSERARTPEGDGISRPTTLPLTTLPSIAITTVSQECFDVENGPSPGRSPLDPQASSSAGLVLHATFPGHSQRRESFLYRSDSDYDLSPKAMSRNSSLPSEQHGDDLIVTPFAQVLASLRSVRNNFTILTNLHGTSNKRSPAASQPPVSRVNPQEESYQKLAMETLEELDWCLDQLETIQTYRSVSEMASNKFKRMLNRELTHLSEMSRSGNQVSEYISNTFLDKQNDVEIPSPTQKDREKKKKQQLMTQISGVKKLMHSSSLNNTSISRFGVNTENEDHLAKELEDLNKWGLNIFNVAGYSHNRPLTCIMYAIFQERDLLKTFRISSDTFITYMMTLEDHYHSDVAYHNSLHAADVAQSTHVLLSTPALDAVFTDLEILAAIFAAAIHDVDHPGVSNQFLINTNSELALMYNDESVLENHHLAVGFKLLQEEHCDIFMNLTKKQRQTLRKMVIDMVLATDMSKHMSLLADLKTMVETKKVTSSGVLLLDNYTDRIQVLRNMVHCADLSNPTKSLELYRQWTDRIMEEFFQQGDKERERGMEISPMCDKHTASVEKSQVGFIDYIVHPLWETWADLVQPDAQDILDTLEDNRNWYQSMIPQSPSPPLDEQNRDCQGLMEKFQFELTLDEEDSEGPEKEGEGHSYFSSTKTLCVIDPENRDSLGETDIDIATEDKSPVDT
Sequence of Ubiquitin carboxyl-terminal hydrolase 1 (Homo sapiens) (O94782 whole entry, looked up): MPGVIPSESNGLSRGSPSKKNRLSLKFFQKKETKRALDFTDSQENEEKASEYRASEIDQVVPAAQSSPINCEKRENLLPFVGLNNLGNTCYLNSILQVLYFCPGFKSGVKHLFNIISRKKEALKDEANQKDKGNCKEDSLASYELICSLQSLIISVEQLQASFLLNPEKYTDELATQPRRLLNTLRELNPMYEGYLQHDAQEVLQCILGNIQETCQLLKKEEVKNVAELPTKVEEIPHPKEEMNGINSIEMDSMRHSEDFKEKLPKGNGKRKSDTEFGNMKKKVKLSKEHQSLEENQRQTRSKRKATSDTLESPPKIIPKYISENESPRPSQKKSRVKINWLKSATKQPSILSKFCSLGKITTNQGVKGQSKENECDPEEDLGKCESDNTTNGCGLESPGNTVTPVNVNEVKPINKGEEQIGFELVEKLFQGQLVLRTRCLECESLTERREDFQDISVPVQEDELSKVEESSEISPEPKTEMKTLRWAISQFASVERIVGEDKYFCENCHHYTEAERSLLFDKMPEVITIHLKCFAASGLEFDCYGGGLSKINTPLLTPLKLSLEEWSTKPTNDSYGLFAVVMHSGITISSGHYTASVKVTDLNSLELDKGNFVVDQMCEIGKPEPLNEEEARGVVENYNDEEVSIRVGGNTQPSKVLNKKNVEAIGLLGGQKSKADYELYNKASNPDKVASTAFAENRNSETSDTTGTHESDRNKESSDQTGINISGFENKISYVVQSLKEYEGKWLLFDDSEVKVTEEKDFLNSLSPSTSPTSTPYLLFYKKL

CCOc1ccc(S(=O)(=O)Nc2cc3c(C(=O)OCc4ccccc4)c(C)oc3c3ccccc23)cc1
Potency (Furin (Homo sapiens)): inactive
Potency [1]: inactive
Potency [2]: 316 µM (active)

O=C(O)COc1ccccc1C1Nc2ccccc2-c2nnc(SCc3ccc(Cl)cc3)nc2O1 (stereo unspecified)
Potency (Furin (Homo sapiens)): inactive
Potency [1]: inactive
Potency [2]: 224 µM (active)
Potency [3]: inactive

O=C(Nc1ccc(C(=O)OCc2cc(=O)n3c4c(sc3n2)CCCC4)cc1)c1ccc(Cl)cc1
Potency (Furin (Homo sapiens)): 46.9 µM (active)
Potency [4]: inactive
Potency [3]: inactive

O=C(COc1ccccc1F)Nc1ccc(C(=O)OCc2cc(=O)n3nc(C4CC4)sc3n2)cc1
Potency (Furin (Homo sapiens)): inactive
Potency [4]: inactive
Potency [3]: inactive

CCOC(=O)c1cccc(NC(=O)CSc2ncc3c(n2)-c2ccc(Cl)cc2N(Cc2ccccc2)S3(=O)=O)c1
Potency (Furin (Homo sapiens)): inactive
Potency [1]: inactive
Potency [5]: 44.7 µM (active)

Cc1cccc(C)c1-n1c(SCC(=O)Nc2ccc(C(=O)O)cc2)nnc1-c1cccc([S+](=O)([O-])N2CCCC2)c1
Potency (Furin (Homo sapiens)): inactive
Potency [1]: inactive
Potency [6]: 70.8 µM (active)
Potency [2]: 89.1 µM (active)
Potency [3]: inactive

O=C(COc1ccc(F)cc1)Nc1ccc(C(=O)OCc2cc(=O)n3nc(C4CC4)sc3n2)cc1
Potency (Furin (Homo sapiens)): inactive
Potency [4]: inactive
Potency [3]: inactive

O=C(Nc1ccc(C(=O)OCc2cc(=O)n3c4c(sc3n2)CCCC4)cc1)c1ccc(F)cc1
Potency (Furin (Homo sapiens)): 66.3 µM (active)
Potency [1]: inactive
Potency [6]: inactive
Potency [3]: inactive

O=C(O)COc1ccc(-c2nccc3c2C(=O)N(Cc2cccc(C(F)(F)F)c2)CC(COc2cccc(F)c2)O3)cc1 (stereo unspecified)
Potency (Furin (Homo sapiens)): inactive
Potency [1]: inactive
Potency [2]: 28.2 µM (active)
Potency [3]: inactive

CCCCc1nn2c(=O)cc(COC(=O)c3ccc(NC(=O)CCc4ccccc4)cc3)nc2s1
Potency (Furin (Homo sapiens)): inactive
Potency [1]: inactive
Potency [2]: 25.1 µM (active)
Potency [3]: inactive

Cc1oc2c(cc(NS(=O)(=O)c3ccc(F)cc3)c3ccccc32)c1C(=O)OCc1ccccc1
Potency (Furin (Homo sapiens)): inactive
Potency [1]: inactive
Potency [2]: 158 µM (active)

CCOC(=O)c1ccc(NC(=O)Cn2nnc(-c3ccc(C(F)(F)F)cc3)n2)cc1
Potency (Furin (Homo sapiens)): inactive
Potency [4]: inactive
Potency [3]: inactive

COC(=O)c1ccc(NC(=O)CSc2ncc3c(n2)-c2cc(Cl)ccc2N(Cc2ccccc2)S3(=O)=O)cc1
Potency (Furin (Homo sapiens)): 83.5 µM (active)
Potency [1]: inactive

CC(C)c1nn2c(=O)cc(COC(=O)c3ccc(NC(=O)CCc4ccccc4)cc3)nc2s1
Potency (Furin (Homo sapiens)): inactive
Potency [4]: inactive
Potency [3]: inactive

CCCCc1nn2c(=O)cc(COC(=O)c3cccc(NC(=O)c4cccc(Cl)c4)c3)nc2s1
Potency (Furin (Homo sapiens)): 29.6 µM (active)
Potency [4]: inactive
Potency [3]: inactive

CC(C)c1nn2c(=O)cc(COC(=O)c3ccc(NC(=O)c4ccccc4Cl)cc3)nc2s1
Potency (Furin (Homo sapiens)): inactive
Potency [4]: inactive
Potency [3]: inactive

CCCCCCc1cc2cc(-c3cn4c(n3)sc3cc(OC)ccc34)c(=O)oc2cc1O
Potency (Furin (Homo sapiens)): inactive
Potency [1]: inactive
Potency [6]: inactive
Potency [2]: 35.5 µM (active)
Potency [3]: inactive
Potency [7]: inactive
outcome [8]: inactive
outcome [9]: inactive
activity change, negative = inhibition [10]: -6.89% [at 12.7 µM] (inactive)
outcome [11]: inactive
Potency [12]: inactive

O=C(O)COc1ccc(-c2nccc3c2C(=O)N(Cc2cccc(C(F)(F)F)c2)CC(COc2ccc4cnccc4c2)O3)cc1 (stereo unspecified)
Potency (Furin (Homo sapiens)): 62.2 µM (active)
Potency [2]: 35.5 µM (active)
Potency [3]: inactive

CCOC(=O)c1ccc(NC(=O)CSc2nc(-c3ccc(F)cc3)cc(C(F)(F)F)c2C#N)cc1
Potency (Furin (Homo sapiens)): inactive
Potency [2]: inactive

CC[C@@H]1O[C@]2(C=C[C@@H]1C)C[C@H]1C[C@H](CC=C(C)[C@@H](O[C@@H]3C[C@H](OC)[C@H](O[C@@H]4C[C@H](OC)[C@H](O)[C@H](C)O4)[C@H](C)O3)[C@@H](C)C=CC=C3CO[C@@H]4[C@@H](O)C(C)=C[C@@H](C(=O)O1)[C@]34O)O2
activity change, negative = inhibition [13]: 6.2% (inactive)
activity, negative = inhibition [14]: -5.99% (inactive)
Potency [15]: > 20.6 µM (inactive)
Potency [16]: > 20.6 µM (inactive)
Potency [17]: inactive
Potency [18]: inactive
activity change, negative = inhibition ([19]; at 25.7 µM (top of the series)): -16.6% (inactive)
max response ([19]; measured here: cell count channel max response): -4.3%
max response ([19]; measured here: lipid channel max response): -18.8%
Potency [20]: inactive
Potency (Furin (Homo sapiens)): inactive
Potency [21]: inactive
Potency [22]: inactive
Potency [3]: 9.97 µM (active)

C[S+](=O)([O-])c1ccc(OCC2CN(Cc3ccccc3)C(=O)c3c(ccnc3-c3ccc(OCC(=O)O)cc3)O2)cc1 (stereo unspecified)
Potency [23]: inactive
Potency [24]: inactive
Potency [3]: inactive
